In PubChem BioAssay AID493214 (National Center for Advancing Translational Sciences (NCATS), 2011):

Target: 4'-phosphopantetheinyl transferase Sfp (Bacillus subtilis) (UniProt P39135)
Experiment: Inhibitos of Bacillus subtilis Sfp phosphopantetheinyl transferase (PPTase): Dry Powder Followup
Conditions: purified Sfp PPTase enzyme assay, dry powder retest; series mostly up to 114 µM; activity change, negative = inhibition: at the top concentration; active = well fitted inhibition curve with a large enough effect; inactive = no such curve, though single readings can be large or run the other way
Source text: The covalent attachment of a phosphopantetheinyl (4'-PP) arm to a variety of synthases and other proteins is a key posttranslational protein modification. The 4'-PP is installed on the proteins post-translationally from coenzyme A (CoA) on a conserved serine residue by action of phosphopantetheinyl transferase (PPTase) enzymes. Phosphopantetheinylation is essential for synthase activity, and removal of the PPTase gene precludes natural product synthesis in microorganisms, or in the case of fatty acid biosynthesis, renders the organism unviable. PPTase enzymes belong to a distinct structural superfamily. Within bacteria, these enzymes are grouped into two classes based upon primary structure, the AcpS-Type and Sfp-Type PPTases.
Sfp-type PPTases, corresponding to an activator of surfactin production in Bacillus subtilis, are responsible for modifying type I polyketide and nonribosomal peptide synthases of prokaryotes. Sfp-type PPTases are responsible for the activation of a variety of pathogen-associated virulence factors. […]
In search of small molecule Sfp-PPTase inhibitors, a fluorescence quenching assay was developed for detection of Bacillus subtilis Sfp-PPTase enzymatic activity in a miniaturized high-throughput format. […]
Inhibition of Sfp-PPTase was detected by recording the fluorescence intensity change over a 30-minute reaction period at a 525 nm excitation and 598 nm emission. […]
Three uL of reagents, consisting of buffer (in columns 3 and 4 as negative control) and Sfp-PPTase (in columns 1, 2, 5 - 48) were dispensed into 1,536-well Greiner black solid bottom plate. […] The plate was then centrifuged at 1000 rpm for 15 seconds, and the fluorescence intensity recorded on a ViewLux High-throughput CCD imager (Perkin-Elmer) using standard BODIPY optics (525 nm excitation and 598 nm emission). The plate was then incubated for 30 minutes, and a second read on the ViewLux was performed. The fluorescence intensity difference over the 30-minute period was used to calculate the respective reaction rate for each well.

Chain of 4'-phosphopantetheinyl transferase Sfp (Bacillus subtilis) (P39135 whole entry, looked up): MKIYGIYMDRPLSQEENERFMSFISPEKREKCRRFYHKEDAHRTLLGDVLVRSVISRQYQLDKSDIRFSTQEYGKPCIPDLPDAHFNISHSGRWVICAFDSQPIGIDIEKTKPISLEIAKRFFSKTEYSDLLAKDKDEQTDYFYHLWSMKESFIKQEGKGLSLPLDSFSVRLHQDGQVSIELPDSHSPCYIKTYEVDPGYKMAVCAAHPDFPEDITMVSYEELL

Activity change, negative = inhibition, inactive:
O=c1[nH]c2ccccc2n2c(-c3ccccc3)nnc12 -0.136%
Clc1ccccc1-c1nn2c(-c3ccncc3)nnc2s1 14.5%
Cn1c(SCC(=O)c2cc3ccccc3o2)nnc1-c1ccccc1 -7.43%
